From ChEMBL document CHEMBL3988442, “University of Dundee, Small-Polar-MMV Screening Library” (2021)
The whole screen tested about 66,000 compounds, of which about 960 (1.5%) showed an effect of 50% or more. The full list was thinned out, with strong results kept by preference.

Test system: Trypanosoma brucei
Assay: Trypanosoma brucei 72 hour study
Type: functional, organism-based
Design: scale not given: in the data most compounds retested in dose-response had high values

SMILES | Percent Effect (30.3 µM, […]) [%] | Percent Effect (30 µM, 30.03 µM) [%]
COCCN1CCn2c(CN(C)C(C)C)cnc2C1.O=C(O)C(F)(F)F.O=C(O)C(F)(F)F | 0.5782 | –
CN(C)c1cccc(C2CCCN2CCCN2CCOC2=O)c1 (configuration not stated) | 100.6 | –
CC(C)Nc1ccnc(N2Cc3cnc(C(C)(C)C)nc3C2)n1 | – | -43.35
Cc1cnc2c(c1NCc1ccc3c(c1)OCO3)c(=O)n(C)c(=O)n2C | – | -27.04
COc1cccc(N2CCN(CC(O)c3ccc(C)cc3)CC2)c1 (configuration not stated) | – | 17.53
CCc1ccc(CN2CCCCC2c2n[nH]cc2-c2cc(C)no2)cc1.Cl (configuration not stated) | 53.31 | –
COC(=O)c1ccc2c(-c3ccnc(NCCO)n3)c[nH]c2c1 | 8.363 | –
CC(=O)N1CCN(Cc2ccc(F)cc2)CC2(CC(=O)N(C)C2)C1.O=C(O)C(F)(F)F (configuration not stated) | -72.99 | –
Cc1ccc(C(=O)N2CCCCC2CNC(N)=O)cc1F (configuration not stated) | 53.34 | –
Cc1cccc(S(=O)(=O)N2CC[C@H]3CO[C@H](CN(C)C)[C@H]3C2)c1.O=C(O)C(F)(F)F | – | 25.11
COc1ncc(CN(CCCN2CCOCC2)Cc2ccc(C)o2)cn1.O=C(O)CC(O)(CC(=O)O)C(=O)O | -12.51 | –
COc1cccc(Nc2nc(C3CCCNC3)c3ccccn23)c1.Cl (configuration not stated) | -1.342 | –
Cc1c(Cl)cccc1S(=O)(=O)NCC(O)c1cccn1C (configuration not stated) | 15.12 | –
O[C@@H]1CN(CC2=Cc3cc(Cl)ccc3OC2)CC[C@H]1N1CCCCCC1 | 78.41 | –
Cc1nc(NC(=O)C2CCCN(C(N)=O)C2)sc1-c1ccccc1 (configuration not stated) | – | 57.12
CN(CCO)CC1COCCN1C(=O)C1(c2cccs2)CCCC1.O=CO (configuration not stated) | 95.25 | –
CN1CCC(N2Cc3nc(N)ncc3C2=O)CC1 | -14.03 | –
COC(=O)C1CN(Cc2ccn(-c3ccc(F)cc3)n2)CCO1 (configuration not stated) | – | -55.87
CCN(CC)S(=O)(=O)c1ccc(CNC(=O)c2cc(C)on2)cc1 | 58.42 | –
O=C(CCn1cccc1)N1CCc2[nH]nc(COc3ccccc3)c2C1 | – | -16.91
CCC(C)NC(=O)c1nnn(-c2cccc3c2CCN(C)C3)c1C (configuration not stated) | – | 31.65
CCn1nnc2c1C(COCCN(C)C)CN(Cc1ccc(C)s1)C2.O=C(O)C(F)(F)F.O=C(O)C(F)(F)F (configuration not stated) | -26.69 | –

SMILES | Percent Effect (30.3 µM, […]) [%] | Percent Effect (30 µM, 30.03 µM) [%]
Cc1ccc(CN(CCCn2ccnc2)Cc2[nH]cnc2C)s1.O=C(O)CC(O)(CC(=O)O)C(=O)O | 19.63 | –
CC(C)c1n[nH]c(C2CN(C(=O)Cn3ccccc3=O)CCO2)n1 (configuration not stated) | 9.582 | –
O=C(O)C(F)(F)F.O=C([C@@H]1CCO[C@@H]2CCN(CC3CCOCC3)C[C@H]21)N1CCCO1 | – | -11.19
CCOC(=O)C1CCCCN1Cc1c[nH]nc1-c1cc2ccccc2o1 (configuration not stated) | 58.53 | –
COCCNc1ccc(CC2CCCNC2)cn1.Cl (configuration not stated) | 0.7781 | –
O=C(NCC1CCCO1)N1CCN(Cc2ccc3c(c2)CCO3)CC1 (configuration not stated) | 17.02 | –
COCCN1CC[C@@H]2CN(Cc3nccn3C)C[C@@H]2C1.O=C(O)C(F)(F)F.O=C(O)C(F)(F)F | – | 27.97
COc1cccc(-c2cc(NCCO)nc3[nH]ccc23)n1 | -6.078 | –
C1CCC(CNC2CCCN(Cc3noc(C4CC4)n3)C2)C1 (configuration not stated) | 26.01 | –
Fc1ccc(CN2CCC3(CCCN(c4nncs4)C3)C2)cc1.O=C(O)C(F)(F)F (configuration not stated) | -195.3 | –
CC(C)n1ccnc1C1CCN(Cc2ccc(Cl)c(F)c2)CC1 | – | 33.49
c1coc(-c2nc3c(c(NCc4n[nH]c5c4CCC5)n2)CCNCC3)c1 | – | -54.29
O=C(NCCN1CCCCC1)c1nc(-c2ccc3cc[nH]c3c2)no1 | – | 29.87
Cn1cc(CN2CCC(F)(F)C3(CCN(c4cccc(F)c4)C3)C2)cn1 (configuration not stated) | 99.39 | –
Cc1ccc(C(=O)NCc2ccnc(C3CCCOC3)n2)s1 (configuration not stated) | 49.43 | –
COc1cccc(CN2CCCC2c2ccc[nH]2)c1 (configuration not stated) | – | 1.101
CN(Cc1ccccc1)C1COC2(CCN(Cc3nccs3)CC2)C1.O=C(O)C(F)(F)F (configuration not stated) | – | 56.78
CC(=O)NC1CCN(c2ccnc(C3CCNCC3)c2)CC1.O=C(O)C(F)(F)F | -10.98 | –
CN(Cc1cccnc1)C1CC2(CCN(Cc3ccccn3)CC2)C1.O=C(O)C(F)(F)F.O=C(O)C(F)(F)F.O=C(O)C(F)(F)F | -569.4 | –
Cc1ccc(CN2CCC3(CC2)CN(C(=O)c2cnccn2)CCO3)o1.O=C(O)C(F)(F)F | -12.58 | –
O=C(O)C(F)(F)F.O=C(O)C(F)(F)F.O=C(c1ccncc1)N1CCC2(CC1)CCN(Cc1ccccn1)C2=O | – | -9.957
Cc1ccc(CN2C[C@@H]3COC[C@@H](CC(=O)N4CCOCC4)[C@@H]3C2)s1.O=C(O)C(F)(F)F | – | -11.98

SMILES | Percent Effect (30.3 µM, […]) [%] | Percent Effect (30 µM, 30.03 µM) [%]
CCn1ccnc1C1CCN(Cc2c(F)cccc2F)CC1 | – | 86.79
O=C(O)C(F)(F)F.O=C(c1cccs1)N1CCCC2(COCCN(c3cccnc3)C2)C1 (configuration not stated) | -669.5 | –
O=C(O)C(F)(F)F.O=C([C@@H]1C[C@@H]2CCN(c3cccc(F)c3)C[C@H]2O1)N1CCCC1 | -10.13 | –
Cc1cccc(OCC2CCCN(C(=O)CN(C)C3CCNCC3)C2)c1 (configuration not stated) | – | 6.222
Cc1ccc(N2CC[C@H](OCC3CC3)[C@@H]2Cc2cnn(C)c2)nn1 | – | 51.55
Cc1cc(C)c2cc(CNCc3ccccc3)c3nn(C)c(=O)n3c2c1 | 17.22 | –
CN1CCN(Cc2cnc3n2CCN(CCc2ccccc2)C3)CC1.O=C(O)C(F)(F)F.O=C(O)C(F)(F)F.O=C(O)C(F)(F)F | -12.43 | –
Cc1c[nH]nc1C1CCCN1Cc1ccncc1 (configuration not stated) | -23.61 | –
c1ccc(-c2nc(CCNc3nnc(C4CCC4)o3)no2)cc1 | 99.59 | –
Cc1ncc(CN2CCCC2)c2cc(C(=O)c3ccc(Br)cc3)oc12.Cl | – | -13.22
Fc1ccccc1C1NCCc2cc3c(cc21)OCCO3 (configuration not stated) | 18.61 | –
COc1ccccc1CN1CCN(CCN2CCOC2=O)CC1 | – | -64.53
COc1cccc(CNC2CCc3ccc(C)cc32)n1 (configuration not stated) | – | 102.5
CC(C)Nc1cc(-c2c[nH]nc2C2CCN(C(=O)C3CC3)C2)ccn1 (configuration not stated) | 99.82 | –
Cc1nc(C2(O)CCCNCC2)sc1CCOc1ccccc1.Cl (configuration not stated) | 41.97 | –
CC(C)(C)c1nc(CC(=O)NC2CCN(C3CC3)C2)cs1 (configuration not stated) | 99.7 | –
C[C@@H]1CN(C2CCN(Cc3nn(C)c4cccc(Cl)c34)CC2)C[C@H](C)O1 | 10.53 | –
COC1CCN(C(=O)Cc2csc(-c3ccc(F)cc3)n2)CC1 | 9.7 | –
CCS(=O)(=O)N1Cc2ccccc2CC1C(=O)OCc1cc(C)no1 (configuration not stated) | – | -34.32
CCC(CN1CCCC1)n1cncc1-c1cnn(-c2ccccc2)c1.Cl (configuration not stated) | -6.567 | –
CN(c1ccc(C(=O)NCCCN2CCCCC2)c(Cl)c1)S(C)(=O)=O | – | -14.39
O=C(c1cc(-c2ccn(CC3CC3)n2)n2ccccc12)N1CCCO1 | -0.5665 | –

SMILES | Percent Effect (30.3 µM, […]) [%] | Percent Effect (30 µM, 30.03 µM) [%]
CN1CCN(C(=O)[C@H]2C[C@H]3[C@H](CCN3Cc3cccs3)O2)CC1.O=C(O)C(F)(F)F.O=C(O)C(F)(F)F | -15.62 | –
CNc1ncc2c(n1)CN(C1CCCC1)C2=O | -26.22 | –
Cc1cc(F)ccc1S(=O)(=O)NCC(O)c1cccn1C (configuration not stated) | 2.147 | –
CS(=O)(=O)NCc1cncc2c1CCN(C(=O)N1CCCC1)C2.Cl | -11.25 | –
Fc1cccc(N2CCCC3(C2)CN(c2ncccn2)CCO3)c1.O=C(O)C(F)(F)F.O=C(O)C(F)(F)F (configuration not stated) | – | -26.54
O=C(Cc1cccc(F)c1F)NC1COc2ccccc2C1=O (configuration not stated) | -49.3 | –
FC1(F)CCN(Cc2cccnc2)CC12CCN(c1ccccc1)C2.O=C(O)C(F)(F)F.O=C(O)C(F)(F)F.O=C(O)C(F)(F)F (configuration not stated) | 100.3 | –
Cl.c1cnc2c(c1)cc(C1CCOCC1)n2CCN1CCOCC1 | 3.621 | –
O=C(CCc1ccco1)N1CCc2[nH]nc(COc3ccccc3)c2C1 | – | -57.79
Clc1ccc(C2NCCc3cc4c(cc32)OCCO4)cc1 (configuration not stated) | -20.9 | –
O=C(O)C(F)(F)F.O=C(O)C(F)(F)F.O=C(c1n[nH]c2c1CN(C1CCOC1)CC2)N1CCCC1 (configuration not stated) | 8.032 | –
CC(C)(C)SCC(=O)NCCc1csc(N2CCCC2)n1 | – | -0.8864
CS(=O)(=O)N1CC2(CCN(C(=O)c3ccncc3)CC2)c2ccccc21.O=C(O)C(F)(F)F | -14.55 | –
COc1ccnc(NC(=O)c2cscc2C)c1 | – | 88.82
COc1cccc(O[C@H]2CCN(c3nc(C)cc(C)n3)CC[C@@H]2O)c1 | -10.89 | –
CN(C)S(=O)(=O)N1CCC2(COCc3cnc(NCC4CC4)nc32)C1 (configuration not stated) | – | -49.38
O=C(O)C(F)(F)F.O=C(O)C(F)(F)F.c1cnc(N2CCC3(CCN(CC4CC4)CC3)CC2)nc1 | 8.512 | –
COc1cc(C(=O)NCC2(N(C)C)CCN(C)CC2)c2ccccc2n1 | -18.58 | –
COC1CCN(C(=O)Cc2csc(-c3ncccn3)n2)CC1 | – | 9.896
COCCN1C2(CCN(Cc3nccs3)C2)c2ccccc2S1(=O)=O.O=C(O)C(F)(F)F (configuration not stated) | -203.3 | –
CCCc1cc(C(=O)N2C[C@H](O)[C@@H](N3CCCC3)C2)ccn1 | -5.682 | –
